# Most compounds without a hit are left out; they make up all but 2.9% or so of the library.
# MEKK3 PB1 HTS: raises or lowers MEK5 binding to the human MEKK3 PB1 domain | binding response (% of control), % at 10 µM | Q99759 | 1.4% of 290,000 active | bead-based flow cytometry, Alexa488-MEK5 binding to MEKK3; actives lie on both sides; 0 = blocked by unlabeled MEK5, 100 = vehicle;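 active = binding response more than 3 SD above or below the average of its plate-row segment, actives on both sides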;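 also: Alexa488 bead fluorescence after subtracting the streptavidin-only scavenger bead signal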
# Target sequence (Q99759 whole entry, looked up, the tested form may be a part): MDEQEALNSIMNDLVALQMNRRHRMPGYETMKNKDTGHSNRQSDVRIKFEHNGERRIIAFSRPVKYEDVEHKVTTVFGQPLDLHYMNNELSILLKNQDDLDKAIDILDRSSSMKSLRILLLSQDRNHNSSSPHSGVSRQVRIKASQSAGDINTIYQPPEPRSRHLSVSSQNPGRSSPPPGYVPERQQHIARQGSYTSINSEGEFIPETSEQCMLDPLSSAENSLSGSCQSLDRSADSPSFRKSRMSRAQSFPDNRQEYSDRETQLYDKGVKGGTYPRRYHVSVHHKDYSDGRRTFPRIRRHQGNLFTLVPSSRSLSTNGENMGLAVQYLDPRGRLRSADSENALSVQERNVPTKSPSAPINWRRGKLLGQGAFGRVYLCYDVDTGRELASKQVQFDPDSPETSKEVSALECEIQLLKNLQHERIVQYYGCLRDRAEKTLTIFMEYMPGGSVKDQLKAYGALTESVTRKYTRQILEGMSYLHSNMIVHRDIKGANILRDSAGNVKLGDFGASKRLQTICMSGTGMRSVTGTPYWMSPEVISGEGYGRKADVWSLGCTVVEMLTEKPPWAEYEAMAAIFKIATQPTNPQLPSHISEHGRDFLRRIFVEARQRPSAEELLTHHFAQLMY
# MEKK2 mut-MEK5: signal of MEK5 binding to mutant human MEKK2 PB1 domain; bead flow cytometry, Alexa488-MEK5 binding to MEKK2 mutant; percent response, % at 10 µM; 0.35% of 290,000 active; in the data active = percent response above about 24%, passing the limit was not always enough
# ABCB6 inh MLPCN: inhibitors of human ABC transporter ABCB6; Q9NP58; K562-ABCB6 porphyrin accumulation, flow cytometry, 1 h; hits give low values; fluorescence ratio to DMSO, % at 10 µM; 0.19% of 360,000 active; AID 602162;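 active = fluorescence ratio to DMSO below 75%, the collection mean minus 3 SD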;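 also: signal is porphyrin accumulated inside mitochondria; lower ratio means ABCB6 inhibition with less porphyrin fluorescence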
# MEKK2 WT-MEK5: raises or lowers MEK5 binding to wildtype human MEKK2 PB1 domain; Q9Y2U5; binding response (% of control), % at 10 µM; bead flow cytometry, Alexa488-MEK5 binding to MEKK2 WT; actives lie on both sides; 1.1% of 290,000 active; AID 1531; in the data active = binding response below about 67% or above about 130%
# CRFBP-R2 block: antagonists of CRF-binding protein/CRF-R2 receptor complex; inhibition, % at 11.8 µM; HEK293 CRF-R2/CRF-BP, CRF-induced calcium fluorescence; AID 588475; 0.59% of 350,000 active;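 active = inhibition of the ligand-induced calcium signal above about 50% at the single tested concentration, limit read from the data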
# CRFR2-BP ag: CRF-BP/CRF-R2 complex agonism; HEK293 CRF-R2/CRF-BP, calcium dye fluorescence (FLIPR); percent of saturating CRF peptide response; activation, % at 13.2 µM; 0.46% of 350,000 active; AID 588473;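 active = activation of at least 50%, plus an integration ratio under a set limit after plate pattern correction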
# MEKK2wt confirm: raises or lowers MEK5 binding to wildtype human MEKK2, retest; AID 1892; bead flow cytometry, Alexa488-MEK5 binding to MEKK2 WT; actives lie on both sides; 2.4% of 5,900 active; binding response (% of control), % at 10 µM; shares compounds with MEKK3 PB1 HTS; in the data active = binding response below about 16% or above about 210%; inactive = in between
# MEKK2mut-MEK5: signal of MEK5 binding to mutant human MEKK2, retest. shares compounds with MEKK3 PB1 HTS. bead flow cytometry, Alexa488-MEK5 binding to MEKK2 mutant. percent response, % at 10 µM. 2% of 5,900 active. AID 1893; in the data active = percent response mostly above about 71%, no sharp cut-off; inactive = mostly below about 38%;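 also: higher means compound restores mutant binding toward wildtype level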
# MEKK3-MEK5 inh: confirmation of inhibitors of MEK5 binding to human MEKK3; shares compounds with MEKK3 PB1 HTS; AID 1894; bead flow cytometry, Alexa488-MEK5 binding to MEKK3; hits give low values; 1.8% of 5,900 active; binding response (% of control), % at 10 µM;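 active = binding response below 72% of control, or above a set upper limit, though filed actives all read lower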;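 also: lower values mean stronger disruption of MEK5 binding to MEKK3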
# Hits are given with their value; – = inactive; · = no result shown; [ ] = dose if it differs, or a comment.
SMILES,MEKK3 PB1 HTS,MEKK2 mut-MEK5,ABCB6 inh MLPCN,MEKK2 WT-MEK5,CRFBP-R2 block,CRFR2-BP ag,MEKK2wt confirm,MEKK2mut-MEK5,MEKK3-MEK5 inh
COc1ccc2nc(C)cc(Nc3ccc(C)cc3)c2c1,–,–,–,–,–,–,·,·,·
CCCCN1C(=O)/C(=C/C=C2\N(C)c3ccccc3C2(C)C)SC1=S,–,156,·,–,·,·,–,-58[inhibitor],41
O=C(COc1cccnc1[N+](=O)[O-])N1CCN(S(=O)(=O)c2ccccc2)CC1,145.0,–,–,–,–,–,–,–,–
COc1cc(S(=O)(=O)N2CCN(c3ccccn3)CC2)ccc1Br,–,–,–,–,–,–,·,·,·
O=C1NC[C@H](c2ccccc2)N(CCC23CC4CC(CC(C4)C2)C3)C1=O,·,·,–,·,–,–,·,·,·
CC1(C(=O)NS(=O)(=O)c2ccc(Cl)cc2)CCN1C(=O)Cc1ccccc1 (stereo not given),·,·,–,·,·,·,·,·,·
CC12C=CC3(O1)C(C(=O)N(c1ccccc1)C3C(=O)NC1CCCC1)C2C(N)=O (stereo not given),20[inhibitor],–,–,29[inhibitor],–,–,–,–,–
c1ccc(CNc2nc(N3CCN(Cc4ccccc4)CC3)nc3ccccc23)cc1,–,–,–,161,–,–,–,–,–
Cc1ccc(SCC(=O)NCCSCc2ccccc2)cc1,–,–,–,–,–,–,·,·,·
CCS(=O)(=O)N1Cc2ccccc2CC1C(=O)Nc1ccc(OC)cc1 (stereo not given),2.0[inhibitor],–,–,1.0[inhibitor],–,–,–,–,–
Oc1ccc(-c2n[nH]c(=S)n2-c2ccc3c(c2)OCCO3)c(O)c1,70[inhibitor],–,–,–,–,–,–,–,–
Cc1cnc(C(=O)Nc2nccs2)cn1,2.0[inhibitor],–,–,2.0[inhibitor],–,–,–,–,–
CSc1ccc(-c2sc(Nc3cccc4ccccc34)n[n+]2-c2ccccc2)cc1,–,–,–,–,–,–,·,·,·
Cc1ccc(-c2ccc(SCC(=O)c3ccccc3)nn2)cc1,–,–,–,63.0[inhibitor],–,–,–,–,–
C[N+](C)(C)C/C=C1/COCO1,–,27,–,–,–,–,–,–,–
O=C1CC(c2cccc(Oc3ccccc3)c2)NC(=O)N1 (stereo not given),0.0[inhibitor],–,–,-1.0[inhibitor],–,–,–,–,–
COc1ccc(C)cc1Nc1n[n+](-c2ccccc2)c(-c2ccc(NC(C)=O)cc2)s1,–,–,–,142.0,–,–,–,–,–
CCCN(CC(=O)Nc1ccccc1C)C(=O)/C=C/c1cccs1,140.0,–,–,–,–,–,–,–,–
COc1ccc(Nc2nc3ccccc3nc2C)cc1,2.0[inhibitor],–,–,3.0[inhibitor],–,–,–,–,–
CCCCOC(=O)Nc1ccc(C(=O)OC)cc1,–,–,–,–,–,–,·,·,·
CCc1cc2ccc(C)cc2nc1SCC(=O)Nc1cc(C)on1,–,–,–,–,–,–,·,·,·
Cn1c(SCC(=O)N2CCCC2)nnc1-c1ccc(S(=O)(=O)N2CCCC2)cc1,–,–,–,–,–,–,·,·,·
CCOC(=O)CC(NC(=O)CCS(=O)(=O)c1ccc2c(c1)n(C)c(=O)c(=O)n2C)c1ccc(C)cc1 (stereo not given),–,–,–,–,–,–,·,·,·
COC1OC2COC(c3ccccc3)OC2C(O)C1NC(C)=O (stereo not given),·,·,–,·,–,–,·,·,·
COCCNc1nnc(SCC(=O)Nc2cc(-c3ccccc3)nn2-c2ccccc2)s1,68[inhibitor],–,–,–,–,–,–,–,–
SMILES,MEKK3 PB1 HTS,MEKK2 mut-MEK5,ABCB6 inh MLPCN,MEKK2 WT-MEK5,CRFBP-R2 block,CRFR2-BP ag,MEKK2wt confirm,MEKK2mut-MEK5,MEKK3-MEK5 inh
CC(C)(C)c1ccc(COC(=O)Nc2ccc(F)cc2)cc1,–,–,–,–,–,–,·,·,·
CCN(CC)S(=O)(=O)c1cccc(-c2nnc(SCC(=O)NC)n2N)c1,6.0[inhibitor],–,–,7.0[inhibitor],–,–,–,–,–
CSc1cccc(CN2CCN(Cc3ccccc3)C(CCO)C2)c1 (stereo not given),48[inhibitor],–,–,–,–,–,–,–,–
Cc1ccc(C)n1-c1nccc(-c2cccs2)n1,·,·,–,·,–,–,·,·,·
Cc1nc(Cl)c(C(=O)NC(=O)NCc2ccccc2)c(C)c1Cl,142.0,–,–,–,–,–,–,–,–
O=C(Nn1c(O)c(C=C2N=c3ccccc3=N2)sc1=S)c1cccc(Cl)c1,–,–,–,49[inhibitor],–,–,–,–,–
CC(C)Oc1cc(C(=O)NC2CCCCC2)c2ccccc2n1,–,–,–,–,–,–,·,·,·
Cc1cccc(N(CC(=O)Nc2ccccc2F)S(C)(=O)=O)c1,–,–,–,–,–,–,·,·,·
Cc1cc(-c2csc(N)n2)c(C)n1C,–,–,–,–,–,–,·,·,·
CC1(C)Cc2ccccc2-c2nnc(-c3ccccc3)n21,–,–,–,–,–,–,·,·,·
C#CCOCCOCCOCCNc1nc(N2CCN(C(=O)C(Cc3ccc(O)cc3)n3cc(C(N)CC(C)C)nn3)CC2)nc(N2CCN(C(=O)C(Cc3cc4ccccc4[nH]3)n3cc(C(N)C(C)CC)nn3)CC2)n1 (stereo not given),–,118.0,·,239.0,·,·,237.0,89.0,–
C[C@@H]1CN([C@H](C)CO)S(=O)(=O)c2ccc(Br)cc2O[C@H]1CN(C)C(=O)C1CCCCC1,·,·,–,·,–,–,·,·,·
CCN(CC(O)CON=C1c2ccccc2-c2ccccc21)S(=O)(=O)c1ccc(C)cc1 (stereo not given),141,–,–,–,–,–,–,–,–
c1ccc(CN2CCC(Nc3nc(-c4ccccc4)nc4ccccc34)CC2)cc1,–,–,–,144,–,–,–,–,–
CCN(CC)C(=O)c1cc(-c2ccc3c(c2)OCO3)on1,–,–,–,–,–,–,·,·,·

# From PubChem
